About 8,600 (12%) of roughly 69,000 compounds showed an effect of 50% or more. Only a selection was taken, and strong results are over-represented in it overall.
system: Plasmodium berghei; assay: Screen against P. berghei liver stage (PbLuc), transformed with Luciferase, at 10uM; type: functional, HepG2; conditions: tested at 10 uM

Row | SMILES | INHIBITION [%]
1 | CC(C)(C)OC(=O)N[C@H]1CCN(c2cncc(Br)c2)C1 | 22
2 | Cn1cc(CN2CCOC3(CCCN(C(=O)c4ccco4)C3)C2)cn1 (stereo not drawn) | 8.47
3 | O[C@@H]1CN(Cc2cc(Cl)cc3cccnc23)C[C@@H]1O | 51.3
4 | CN(C)CCN(C)C[C@@H]1CN(C(=O)NC2CCCC2)C[C@@H]1CO | 27.4
5 | Cc1ccc(N2CCCN(C(=O)CCc3ccsc3)CC2)nn1 | 1.04
6 | Cc1cc(C)n(CC2CN(CCOc3ccc(C#N)cc3)CCO2)n1 (stereo not drawn) | 51.1
7 | CCNC(=O)NC(c1ccc(C)cc1)c1cccc(S(C)(=O)=O)c1 (stereo not drawn) | 31.7
8 | CCCc1nc(N2CCC(C)CC2)c2c(n1)c(C)nn2CC | 12.3
9 | CCS(=O)(=O)NCCCn1ncc2c(C)cccc21 | 4.35
10 | CC(C)c1cc(N2CCC(N(C)C)C2)n2nccc2n1 (stereo not drawn) | 53.9
11 | CCc1nnc(C(C)N2CCCN(C(=O)OCC(C)C)CC2)o1 (stereo not drawn) | 36.5
12 | Cc1noc(CCCNC(=O)N2CCc3ccccc3C2CO)n1 (stereo not drawn) | 14.4
13 | CN(C)c1nc(CNC(=O)Nc2cccc([S+](C)[O-])c2)cs1 (stereo not drawn) | 12.4
14 | COc1ccc(CNC2CCCN(Cc3noc(C)n3)C2)cc1F (stereo not drawn) | 40.3
15 | CC1CCC(NC(=O)c2nn(C)cc2Br)CC1 (stereo not drawn) | 65.2
16 | Cn1nc(CN2CCCCC2)c2c1CN(C(=O)c1cccc(C#N)c1)C2 | 46.3
17 | Cc1noc(C)c1CN1Cc2ccnn2CC(C(=O)NCC2CC2)C1 (stereo not drawn) | 85.8
18 | CSc1ccc(C(CNC(C)=O)N2CCc3sccc3C2)cc1 (stereo not drawn) | 34.9
19 | CNC(=O)[C@H]1CC[C@@H]2[C@@H](CCN2c2ncccn2)O1 | 47.5
20 | Cc1ccc(CNC(=O)NCc2cccnc2N(C)C)s1 | 15.5
21 | CN(Cc1noc(C2CC2)n1)C1CCN(CCc2cccs2)C1 (stereo not drawn) | 43.2
22 | CCN(Cc1ccncc1)c1cc(C2CCNCC2)nc(C)n1 | 14.6

Row | SMILES | INHIBITION [%]
23 | CC(C)Cn1ncc(C(=O)NS(=O)(=O)c2ccccc2)c1C1CC1 | 79.7
24 | Cc1ccc(CN2C[C@@H]3C[C@H](C(=O)NCc4cccnc4)[C@H](C2)O3)cc1 | 42.3
25 | CCCNC(=O)C1CCN(CC(O)c2ccccc2)CC1 (stereo not drawn) | 30
26 | COc1ccc(Cl)cc1CCNC(=O)NCc1ncnn1C | -23.5
27 | Cc1ccc2c(n1)N(Cc1cccnc1)CCN(Cc1cnn(C)c1)C2 | 30.5
28 | CCc1nc(CNc2ccc(F)cc2I)no1 | -58.5
29 | CNC(=O)c1cnc(C=Cc2cc(OC)c(O)c(OC)c2)s1 | 50
30 | CCN1CCn2c(C)cnc2C12CCN(C(=O)CC(C)C)CC2 | -0.182
31 | CSc1cc2c(cc1NC(=O)NCc1ccncc1)OCCO2 | 8.4
32 | CCS(=O)(=O)N1CCC(NC(=O)c2cc3ccccc3cc2O)CC1 | 80.55
33 | N#CC1(C(=O)N2Cc3cc(-c4cc[nH]n4)ccc3C2c2cnco2)CC1 (stereo not drawn) | -18.3
34 | O=C(NCCNc1ccc(C(F)(F)F)cn1)c1ccc(Br)cc1 | -18
35 | O=C(NCCC1=CCCCC1)Nc1cc(C(F)(F)F)c[nH]c1=O | 7.27
36 | CCOc1ccc(NC(=O)NCc2cccnc2OCC)cc1 | 13.6
37 | COc1ccccc1CN1CCCC2(Cc3ccccc3CNC2=O)C1 (stereo not drawn) | 11
38 | CC1CN(CC2CCCCC2)CCN1c1ccc2nncn2n1 (stereo not drawn) | 89.3
39 | CCSc1ccc(C(=O)N2CC[C@](C)(O)[C@H](C)C2)s1 | -5.12
40 | COCc1noc(CN2C[C@H](C3CC3)[C@@H](N(C)C)C2)n1 | 17.1
41 | CCNC(=O)N1CCC2(C1)c1ccccc1S(=O)(=O)N2CCOC (stereo not drawn) | -1.15
42 | CN(Cc1nc2ccsc2c(=O)[nH]1)C[C@@H]1CCCN2CCCC[C@H]12 | 68.4
43 | CCc1ccc(C(=O)NC2CCCN(c3ccn(C)n3)C2=O)o1 (stereo not drawn) | 20.3
44 | COc1ccc(-c2cc3nn(CC(N)=O)c(=O)n3c(C)n2)cc1 | 14.3

Row | SMILES | INHIBITION [%]
45 | Cc1cc(CN2CC[C@H]3OCC[C@@]3(C(=O)NCc3ccco3)C2)no1 | -0.813
46 | CN(C)C(=O)c1cn[nH]c1C1CCCN1Cc1c[nH]cn1 (stereo not drawn) | 18.4
47 | Cc1noc(C)c1CN(Cc1cccs1)C1CCS(=O)(=O)C1 (stereo not drawn) | 36.1
48 | CC(=O)NCCC1CCCCN1S(=O)(=O)c1cccc(F)c1 (stereo not drawn) | -40.5
49 | Cc1cccn2c(CNC(C)CCc3ccc(O)cc3)cnc12 (stereo not drawn) | 65.8
50 | CCOc1ccccc1NC(=O)CN(C)Cc1ccccc1Cl | 32
51 | COCCNC(=O)Cn1cc(OCc2ccccc2)c(=O)cc1CO | -8.66
52 | CNC(=O)[C@@H]1C[C@@H](N)CN1c1nc(N2CCCC2)nc(C)c1C | 45.3
53 | CO[C@H]1CO[C@@]2(CCCN(C(=O)N(C)C)C2)C1 | 35.8
54 | COc1ccc(-c2nc3c([nH]2)CCNC3C(=O)O)c2ccccc12 (stereo not drawn) | 55.4
55 | Cc1cc(C(=O)N(C)Cc2cccs2)nc(N2CCCCC2)n1 | 52.4
56 | CC[C@H](C)[C@H](N)C(=O)N1CC(=O)c2sc(Nc3ccc(F)cc3)nc2C1 | 14.5
57 | COCCC(=O)N1C[C@@H]2CC[C@H]1CN(C1Cc3ccccc3C1)C2 | -20.6
58 | Cc1cccc(N2CCN(C(=O)CCc3ccsc3)C(C)C2)n1 (stereo not drawn) | -16.8
59 | COCc1cc(NCc2ccccc2-n2cncn2)ncn1 | 15.7
60 | CC(C)n1ccc2c(NC(=O)c3n[nH]c4c3CCC4)cccc21 | 76.9
61 | CC(C)N1CC(c2ccnc(Nc3nccs3)n2)C1 | 29.49
62 | Cc1cc(C(=O)N2CCCC(n3cccn3)C2)c(C)n1C1CC1 (stereo not drawn) | 5.7
63 | COCCN1CCc2cc(C(=O)O)c(-c3ccoc3)nc2CC1 | 42.7
64 | CCc1nc(N)nc(N2CCCC3(CCOCC3)C2)c1C | 50
65 | CN(C)c1ccccc1CN1CCC(N2CCCC2=O)CC1 | 25.2
66 | Cc1cc(S(=O)(=O)NC(C)(C)CN)c(F)cc1F | 37.6

Row | SMILES | INHIBITION [%]
67 | c1ccc2oc(CN3CCOC(Cn4cccn4)C3)nc2c1 (stereo not drawn) | -51.5
68 | CCN(CC)c1ncc2c(c1C(=O)O)CCN(C1CCOC1)C2 (stereo not drawn) | 15.7
69 | Cc1cnccc1CN(C)C(=O)c1ccc(Cn2cnnn2)cc1 | 54.9
70 | CCS(=O)(=O)N1CCC[C@]2(C(=O)N(C)C)CN(c3ncccn3)C[C@@H]2C1 | -47.6
71 | CC(C)CN1CCN(C(=O)c2ccncc2F)Cc2cccnc21 | -18.4
72 | COCCc1noc(CN2CCc3nn(C(C)C)c(=O)cc3C2)n1 | 48.2
73 | COCCNC(=O)CCNC(=O)c1ccc(N2CCC(C)=N2)cc1 | 40.2
74 | COCc1nc(CN2CCOC(CNc3cccnn3)C2)cs1 (stereo not drawn) | 14.1
75 | CN(C)c1ccc(C(=O)N2CCC(c3cc4ncccc4[nH]3)CC2)cc1 | 57.7
76 | Cn1ncc2c1C(COCC1CC1)CN(Cc1ccsc1)C2 (stereo not drawn) | 4.57
77 | CCC(C)N(Cc1cccnc1)C(=O)c1ccc(NS(=O)(=O)CC)cc1 (stereo not drawn) | 18.8
78 | c1cncc(Cc2nnc3n2CCN(CC2CCCNC2)CC3)c1 (stereo not drawn) | 16.3
79 | CC(C)CCNC(=O)c1ccc(Cl)c(NS(C)(=O)=O)c1 | 54.4
80 | COCc1nc(CN2CCN(c3ccc(OC)cc3)C(=O)C2C)no1 (stereo not drawn) | 11
81 | CC(C)CNc1c(NCc2ccco2)c(=O)c1=O | -4.28
82 | Cc1cccc(OC2CCN(Cc3ncc[nH]3)CC2)c1 | 53.2
83 | CN(C)c1cc(CNC(=O)Nc2ccc(C#N)cc2)ccn1 | 22.1
84 | COc1ncccc1CN1C[C@H]2CCN(c3ccc(C)nn3)C[C@H]2C1 | 41.4
85 | COc1ccc(CN2CC3(CCNCC3)CCC2=O)c(F)c1F | 22.9
86 | Cc1cnc(N2CC[C@@H]3OC(COCC(=O)N(C)C)CC[C@@H]32)nc1 (stereo partly drawn) | 14.1
87 | O=C(Nc1cnc(N2CCOCC2)nc1)c1ccc(C(F)(F)F)cc1 | 77.9
88 | CCSc1cncc(N2CCC(C(=O)NC(C)C(C)C)CC2)n1 (stereo not drawn) | -26.2

Row | SMILES | INHIBITION [%]
89 | CCc1nnc2n1CCN(C(C(=O)NC1CC1)c1ccc(F)cc1)C2 (stereo not drawn) | 2.61
90 | O=C(c1ccncc1)N1C[C@@H](OCc2cccnc2)[C@H]2OCCC[C@H]21 | 10.6
91 | CCN1C[C@@H]2CN(S(=O)(=O)c3cccs3)C[C@@H]2C1=O | -24.5
92 | O=C(CSc1ccncc1)NC1CC(=O)N(CCc2ccccc2)C1 (stereo not drawn) | -15.9
93 | Cc1c(CC(=O)N2CCSCC2)nnn1-c1cccc(Cl)c1 | 3.46
94 | CC(=O)N1CCN(C(=O)Cc2cnc(-c3c(Cl)cccc3Cl)s2)CC1 | 13.8
95 | CCS(=O)(=O)N1CC[C@H]2O[C@H](c3nc(C)no3)CC[C@H]21 | 18.2
96 | CC(NCc1cnc(C2CCC2)s1)c1cccc(-n2cccn2)c1 (stereo not drawn) | 75.3
97 | O=S(=O)(CCc1ccccc1Cl)CC(O)CO (stereo not drawn) | 35.7
98 | CCN(CC1CCCN(CCc2cccc(OC)c2)C1)C(=O)CN(C)C (stereo not drawn) | 16
99 | N#CCCCOc1cccnc1NC(=O)CCC1CCCC1 | -12.1
100 | CCN(CC)Cc1ccc(C(=O)N2CCCC2c2cnn(C)c2)o1 (stereo not drawn) | 57
101 | CN(C)[C@@H]1CO[C@H](CNC(=O)Nc2ccccc2)[C@H]1O | 11.6
102 | CCn1cc(-n2cc3nc(N4CCCC4)[nH]cc-3c2=O)cn1 | -29.6
103 | CC(C)CNC(=O)[C@H]1C[C@H]2CN(Cc3cccnc3)C[C@@H]1O2 | 65.9
104 | CCN(Cc1ccccc1)C1CCN(c2cc(C)nn2C)C1=O (stereo not drawn) | 57.2
105 | CC(C)=CCCC1(C)CCC(=O)N(CCNc2nc(C)cc(=O)[nH]2)C1 (stereo not drawn) | 18.5
106 | CC(C)S(=O)(=O)N1CCC(Cc2cccc(C(=O)O)c2)C1 (stereo not drawn) | 1.37
107 | CN1CCCCC1CCC(=O)NCCCn1nccc1C1CC1 (stereo not drawn) | 47.7
108 | CN(Cc1cnc(C(C)(C)C)nc1)Cc1nc2ccc(F)cc2[nH]1 | -0.18
